Experimental data reported in PubChem BioAssay (NCI).
“And” between values parts separate entries of the source, which are not always exact repeats. Equal entries are not always repeated. Compounds without any hit were thinned out: in the full panel of roughly 83,000, 20% have a hit.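 Activity criterion: percent growth below 10, measured after cells in 96-well plates were exposed to a single compound concentration for 48 hours.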

How the values were obtained:
Experiment in all cases: NCI-60 one-dose screen, 48 h (100 = growth as untreated, 0 = no growth, -100 = all killed)
Settings in all cases: 10 µM unless noted
[1] = system: NCI-H23 lung
[2] = system: NCI-H226 lung
[3] = system: NCI-H322M lung
[4] = system: HOP-62 NSCLC
[5] = system: NCI-H460 lung
[6] = system: HOP-92 NSCLC
[7] = system: NCI-H522 lung
[8] = system: A549/ATCC NSCLC
[9] = system: 786-0 renal
[10] = system: COLO 205 colon

Measured: growth

Cc1c(C(=O)OCCCCOC(=O)c2c(C)n(C)c3scc[n+]23)[n+]2ccsc2n1C
inactive: [1] 101% | [2] 91.1% | [3] 112% | [4] 109% | [5] 108% | [6] 88.9% | [7] 99.6% | [8] 90.2% | [9] 112% | [10] 119%

C/C(=C(\c1ccc(OCCN2CCOCC2)cc1)c1ccc(OC(=O)C2CCCCC2)cc1)c1ccc(Cl)cc1
inactive: [1] 88.9% | [2] 103% | [3] 91.9% | [4] 99.4% | [5] 97.5% | [6] 71% | [7] 62.8% | [8] 92.9% | [9] 80.6% | [10] 103%

C=C(c1ccc(C(=O)O)cc1)c1cc2c(cc1C)C(C)(C)CCC2(C)C
inactive: [1] 81.7% and 81.9% | [2] 76% and 86.3% | [3] 72% | [4] 79.7% and 67.3% | [5] 83.4% and 79% | [6] 68.4% | [7] 52.4% and 61.4% | [8] 52.1% and 31.2% | [9] 79.1% and 80.1% | [10] 135% and 118%

O=C1C(N2CCOCC2)=C(I)C(=O)c2ncccc21
inactive: [1] 58.1% | [2] 84.8% | [3] 99.1% | [4] 55.8% | [5] 58.8% | [6] 123% | [7] 36.5% | [8] 85.8% | [9] 90% | [10] 102%
